Compound activity as filed in PubChem.
In the library only some 28% were active in any assay of this set; here they are far more common.
CYP2C9 inhib: blocks human cytochrome P450 2C9 | CYP2C9 Supersomes, luciferin-H conversion, luminescence | inhibition, % at 5 µM | AID 777 | 20% of 96,000 active | P11712;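 active = blocking of liver enzyme CYP2C9 beyond about 50% at 5 µM, limit read from the data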
Target sequence (P11712 whole entry, looked up): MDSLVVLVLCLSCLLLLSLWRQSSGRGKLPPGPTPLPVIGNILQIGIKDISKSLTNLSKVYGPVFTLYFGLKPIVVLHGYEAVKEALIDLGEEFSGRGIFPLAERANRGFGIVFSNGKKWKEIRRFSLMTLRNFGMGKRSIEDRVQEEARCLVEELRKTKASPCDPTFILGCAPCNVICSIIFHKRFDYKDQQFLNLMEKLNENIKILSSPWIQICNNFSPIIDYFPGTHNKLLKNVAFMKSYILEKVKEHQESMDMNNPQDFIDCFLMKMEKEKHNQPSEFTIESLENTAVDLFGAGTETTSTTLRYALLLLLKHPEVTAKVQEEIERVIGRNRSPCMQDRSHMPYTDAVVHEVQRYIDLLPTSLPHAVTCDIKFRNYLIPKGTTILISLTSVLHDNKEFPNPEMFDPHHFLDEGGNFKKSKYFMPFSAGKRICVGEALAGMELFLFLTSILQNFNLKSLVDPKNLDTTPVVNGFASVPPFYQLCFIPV
CYP2C9 act: increases human cytochrome P450 2C9 activity; P11712; recombinant CYP2C9, luciferin-H conversion, luminescence; stronger effect = higher value; factor 1 = untreated enzyme, 0 = blocked; activation factor at 5 µM; 1.4% of 96,000 active;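 active = activation factor of 2 or more for CYP2C9 at a 5 µM dose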;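 also: 0 = sulfaphenazole-blocked wells and 1 = vehicle-only wells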
CYP2C19 act: cytochrome P450 2C19 (human) activation. recombinant CYP2C19, luciferin-H EGE luminescence; stronger effect = higher value; 0 = fully inhibited enzyme, 1 = untreated enzyme. P33261. 96,000 tested, under 10 active. AID 1025. activation factor at 5 µM;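 active = activation factor of at least 2 at 5 µM in the primary screen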;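 also: 0 = wells with 2.5 mM tranylcypromine and 1 = vehicle-only wells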
PTK2B oligo ant: antagonists of human Pyk2 oligomerization; Q14289; Q293 cells, Pyk2 FERM NanoBiT luminescence; stronger effect = lower value; z-score (the deposit names both 25 µM and 10 µM); 0.83% of 99,000 active; AID 1347419;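 active = Z-score of -3 or lower, scaled per plate to the spread of control and sample wells; inactive = z-score above -3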;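 also: negative z-score means lost luminescence so less FERM oligomerization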
CYP2C19 inh: blocks human cytochrome P450 2C19; AID 778; 21% of 96,000 active; P33261; CYP2C19 Supersomes, luciferin-H EGE luminescence, 30 min; inhibition, % at 5 µM;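 active = CYP2C19 inhibition above a set limit at 5 µM in the primary screen, cut at about 50% in these data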;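 also: plate controls were negative control wells for no effect and 2.5 mM tranylcypromine positive control for full effect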
The depositor's hits bear a star; / = no result shown.

SMILES | CYP2C9 inhib | CYP2C9 act | CYP2C19 act | PTK2B oligo ant | CYP2C19 inh
CSc1c(-c2ccccc2)nc2ccc(Cl)cc2c1C(=O)O | 81* | 0.2 | 1 | 0.09 | 2
COc1cc(C)nc(NS(=O)(=O)c2ccc(C)cc2)n1 | 10 | 0.9 | 0.8 | -0.32 | 17
COc1ccc(C2CC(=O)c3cnc(Nc4cc(C)cc(C)c4)nc3C2)cc1 (stereo not drawn) | 23 | 0.8 | 0.8 | -2 | 18
OCCn1c(SCCOc2ccccc2)nc2ccccc21 | 7 | 0.9 | 0.2 | -0.45 | 75*
CCOC(=O)c1nnc(-c2ccccc2)nc1NCc1ccccc1 | 37 | 0.6 | 0.9 | -2 | 12
COc1ccc(CCNC(=O)c2nnc(Cc3ccc(Cl)cc3)o2)cc1OC | 46 | 0.5 | 0.9 | / | 15
FC(F)(F)c1ccccc1C1C2=C(Nc3ncnn31)c1ccccc1CCC2 (stereo not drawn) | 8 | 0.9 | 0.7 | / | 25
CCOc1ccc(NC(=O)CC2C(=O)N(C)C(=S)N2Cc2ccc3c(c2)OCO3)cc1 (stereo not drawn) | / | / | / | -1.6 | /
O=C(O)C1C2C=CC3(CN(Cc4ccccn4)C(=O)C13)O2 (stereo not drawn) | -27 | 1.3 | 1.3 | 2.1 | -30
COc1ccc(S(=O)(=O)N(C)CC(=O)Nc2cccc(C(C)=O)c2)cc1 | 38 | 0.6 | 0.1 | -0.13 | 88*
O=C(c1cccs1)N1CCN(CCc2ccccc2)CC1 | 43 | 0.6 | 0.2 | -0.17 | 79*
CCOC(=O)CN1C(=O)SC(CC(=O)Nc2nccs2)C1=O (stereo not drawn) | 35 | 0.7 | 0.7 | -1.2 | 27
CCCCOc1ccc(S(=O)(=O)n2c(C)nc3ccccc32)cc1 | 67* | 0.3 | 0.6 | 0.68 | 39
CN(C)CCCOc1nc2c(c(=O)n(C)c(=O)n2C)n1C | / | / | / | 1.9 | /
Cc1ccc(S(=O)(=O)Nc2cccc(-c3cn4ccsc4n3)c2)cc1 | 99* | 0 | 0 | -0.77 | 100*
O=C(CSc1nc2ccccc2o1)NC(=O)NCc1ccco1 | 25 | 0.8 | 0.5 | 1 | 51*
O=[N+]([O-])c1ccc(O)c(-c2nn[nH]n2)c1 | 83* | 0.2 | 0.3 | 0.84 | 70*
Cn1c(=O)c2c(nc(CN3CCc4ccccc4C3)n2CC(=O)c2ccccc2)n(C)c1=O | / | / | / | 0.02 | /
CCOC(=O)c1cc(-c2nnc(-c3ccc(Oc4ccccc4)cc3)o2)c(C)nc1C | 63* | 0.4 | 0.9 | / | 14
Cn1cc(SCC(=O)N2CCCc3ccccc32)c2ccccc21 | 18 | 0.8 | 0 | / | 98*
CCN1CCc2c(C#N)c(N3CCOCC3)nc(NCc3ccccc3)c2C1 | 70* | 0.3 | 0.5 | 0.38 | 46
CCOC(=O)N1CCN(C(=O)Cn2ncn3nc(-c4cccs4)cc3c2=O)CC1 | -14 | 1.1 | 1 | 0.92 | -4
COc1ccc(CCNC(=O)C2CCC(CNc3c(N4CCCC4)c(=O)c3=O)CC2)cc1OC (stereo not drawn) | -4 | 1 | 1 | -0.41 | -4
CCOC(=O)C(C(=O)OCC)C(C)C#CCN1CCCCC1 (stereo not drawn) | -22 | 1.2 | 0.7 | -0.65 | 28
CCOC(=O)C1CCCN(Cc2cc(Br)ccc2OC)C1 (stereo not drawn) | 63* | 0.4 | 0.2 | 1.1 | 79*
SMILES | CYP2C9 inhib | CYP2C9 act | CYP2C19 act | PTK2B oligo ant | CYP2C19 inh
Cc1cc(Oc2ccc(Cl)cc2)nc(-c2ccccc2O)n1 | 28 | 0.7 | 0.6 | 0.83 | 41
COc1ccccc1CNC(=O)C1CCCN1S(=O)(=O)c1cccc2cccnc12 (stereo not drawn) | 11 | 0.9 | 0.2 | / | 83*
O=C(Oc1ccccc1)c1ccc(-n2cnnn2)cc1 | 22 | 0.8 | 0.3 | 0.77 | 69*
Cc1c(C(=O)O)[nH]c2c1C(=O)CC(c1ccc(Cl)cc1)C2 (stereo not drawn) | 2 | 1 | 0.9 | 1.1 | 5
CC1CC(=O)c2cnc(NCC3CCCO3)nc2C1 (stereo not drawn) | -9 | 1.1 | 1 | -0.43 | 2
CN1C(=O)C2(Nc3ccccc3-c3nc4ccccc4n32)c2ccccc21 (stereo not drawn) | 64* | 0.4 | 0.3 | -2.2 | 71*
O=C(CSc1nnnn1-c1cccc2c1CCCC2)N1CCOCC1 | -119 | 2.2* | 0.8 | 0.56 | 20
Cc1ccnc(NC2(C(F)(F)F)N=C(c3ccccc3)NC2=O)c1 (stereo not drawn) | -2 | 1 | 0.9 | 0.1 | 10
CC(C)C(NS(=O)(=O)c1cccs1)C(=O)NCc1ccc2c(c1)OCO2 (stereo not drawn) | 84* | 0.2 | 0.1 | / | 94*
Nn1c(SCC(=O)Nc2ccc3c(c2)OCCO3)nnc1-c1ccccn1 | -21 | 1.2 | 0.8 | / | 18
CCc1cccc(NC2c3ccccc3C(=O)N2c2ccc(C)cn2)c1 (stereo not drawn) | 50* | 0.5 | 0.2 | / | 85*
O=C(CCN1C(=O)c2ccccc2C1=O)Nc1cccnc1 | / | / | / | 0.38 | /
CC1(C)CC(=O)C(/C=N/c2ncccc2C(=O)O)=C(O)C1 | 2 | 1 | 1.1 | 0.94 | -9
O=C(NC1CSC/C1=N\O)c1ccccc1 (stereo not drawn) | 6 | 0.9 | 0.9 | 0.4 | 13
COc1cc(S(=O)(=O)N2CCN(c3ccccc3F)CC2)ccc1Cl | 90* | 0.1 | 0 | -3* | 99*
COc1ccc2[nH]c(=O)c(CN(CCc3cccc(C)c3)C(C)=O)cc2c1 | 63* | 0.4 | 0.1 | -0.26 | 86*
COC(=O)c1ccc(C(=O)OCCCc2nc3ccc(N)cc3[nH]2)cc1 | / | / | / | -0.45 | /
CC(OC(=O)c1snc(C(=O)NC2CCCCC2)c1N)C(=O)NC1CCCCC1 (stereo not drawn) | / | / | / | 1.4 | /
CN(C(=O)CCN1C(=O)c2ccccc2C1=O)C1CCCCC1 | -38 | 1.4 | 0 | 0.12 | 98*
NC(=O)CSc1nnnn1-c1ccc2c(c1)OCCO2 | / | / | / | -0.2 | /
COc1cccc(OC)c1C(=O)N1CCN=C1SCc1cccnc1 | 16 | 0.8 | 0.6 | -0.33 | 44
COCCCNC(=O)c1oc2ccc(S(=O)(=O)N(C)C3CCCCC3)cc2c1C | 76* | 0.2 | 0.8 | -0.77 | 24
O=C(OCc1ccccc1)c1ccc2c(c1)-c1ccccc1C2=O | 55* | 0.4 | 0.7 | -1.7 | 35
COC(=O)c1ccccc1NC(=O)C(C)NS(=O)(=O)c1ccc(OC)cc1 (stereo not drawn) | 13 | 0.9 | 0.4 | 0.27 | 57*
Cc1nn(CCc2nc(-c3ccco3)cs2)c2[nH]c(=O)cc(C(F)(F)F)c12 | 71* | 0.3 | 0.4 | 0.02 | 56*
CCN(CC)C(=O)C1CC(c2ccc(OC)cc2)=NO1 (stereo not drawn) | 5 | 1 | 0.9 | 0.53 | 9
CCc1cc(/C(Cc2ccccn2)=N\O)c(O)cc1O | 62* | 0.4 | 0.5 | 0.23 | 46
CN1C(=O)C2(C(C#N)=C(N)Oc3c2oc(CO)cc3=O)c2ccccc21 (stereo not drawn) | -7 | 1.1 | 1.1 | 0.78 | -12
Cc1ccc(N=C2CCCN2Cc2ccccc2)c(C#N)c1 | / | / | / | -1.1 | /
Cc1nc(SCc2nc3ccccc3[nH]2)c2oc3ccccc3c2n1 | 91* | 0.1 | 0.7 | -1.6 | 32
